Bioassay records deposited in PubChem by National Center for Advancing Translational Sciences (NCATS).
A selection: hits, their analogues and other compounds. The true share with any hit is near 5.9%.
GLP1R ag: activates the human GLP-1 receptor; HEK293 GLP-1R CRE-luciferase, luminescence, 4-6 h; cells express a hypersensitive GLP-1R form; Potency, µM (series often up to 45.6 µM), actives largely listed as activators; hit rate 0.007% among 380,000; P43220; AID 624172
Target sequence (P43220 whole entry, looked up): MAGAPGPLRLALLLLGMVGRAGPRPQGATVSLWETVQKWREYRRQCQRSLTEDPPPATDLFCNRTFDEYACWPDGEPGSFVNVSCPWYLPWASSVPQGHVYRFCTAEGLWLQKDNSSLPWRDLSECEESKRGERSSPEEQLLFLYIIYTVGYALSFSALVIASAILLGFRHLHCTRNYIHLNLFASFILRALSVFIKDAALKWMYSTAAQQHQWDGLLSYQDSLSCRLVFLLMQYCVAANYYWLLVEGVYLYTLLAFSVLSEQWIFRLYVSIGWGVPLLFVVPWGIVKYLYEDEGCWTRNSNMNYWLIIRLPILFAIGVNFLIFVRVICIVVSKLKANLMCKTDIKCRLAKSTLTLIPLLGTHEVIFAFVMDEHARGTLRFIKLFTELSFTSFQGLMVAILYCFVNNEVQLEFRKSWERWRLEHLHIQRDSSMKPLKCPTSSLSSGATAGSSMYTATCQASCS
GLP-1R inv ag: GLP-1 receptor (human) inverse agonism; HEK293 GLP-1R CRE-luciferase, luminescence, 24 h; GLP-1R form is constitutively active; hit rate 1.6% among 410,000; Potency, µM (series often up to 38.3 µM), actives largely listed as inhibitors; P43220; AID 624417; note: nearly all actives have a fitted effect of over 55% in size
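Cells are plated, allowed 12 hours at 37 deg C, then treated with compounds for 24 hr before luciferase detection reagent is added and luminescence is read after 12 min at room temperature. The HEK293 line carries constitutively active GLP-1R with a cAMP-responsive reporter.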
RORgamma inh: blocks mouse ROR gamma transcriptional activity; P51450; Drosophila S2 Gal4-RORgamma UAS-luciferase reporter, 20 h; Potency, µM (top dose mostly 53.6 µM), usual class: inhibitors; hit rate 5.4% among 310,000; AID 2551; note: nearly all actives have a fitted effect of over 60% in size
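Luminescence from a UAS-regulated Photinus luciferase reporter in stably transfected Drosophila Schneider cells is measured; decreased signal marks ROR gamma inhibition. Fusion expression is induced by 700 uM copper sulfate for 20 hr.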
VP16 counter: inhibits Gal4-VP16 luciferase reporter, ROR gamma counter-screen. Drosophila S2 Gal4-VP16 UAS-luciferase, luminescence, 20 h. Potency, µM (titrated, usually from 53.6 µM), hits mostly inhibitors. hit rate 3.5% among 310,000;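 note: Gal4-VP16 expression switched on by copper sulfate through the metallothionein promoter; nearly all actives have a fitted effect of over 50% in size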
HEK293 tox: cytotoxic in the GLP-1 receptor inverse agonist counter-screen; HEK293 cAMP-luciferase reporter cells, luminescence, 24 h; Potency, µM (highest dose often 38.3 µM), most hits filed as inhibitors; hit rate 0.13% among 410,000;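 note: loss of luciferase light is scored as toxicity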
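To flag toxic compounds, the library was rerun on cells for 24 hr at 37 deg C and 5% CO2. Viability-linked luminescence was captured 12 min after adding luciferase detection reagent.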
A number is an active result; n = inactive; u = inconclusive; x = not tested or not shown; [ ] = remark or other dose. Calls come from the whole dose curve; as a rule, active = well fitted curve in the direction sought with a large enough effect; inconclusive = small, poorly fitted or top-dose-only effect, or another doubt; inactive = no such curve, though single readings can be large; an effect the other way counts as inactive or inconclusive.

SMILES	GLP1R ag	GLP-1R inv ag	RORgamma inh	VP16 counter	HEK293 tox
CC(C)=CCC/C(C)=C/C=N/NC(=O)c1cccc([N+](=O)[O-])c1	n	n	1.6µM	1.4µM	n
CC1CCCCN1CCNC(=O)c1ccc2c(=O)n(Cc3ccc(Cl)cc3)c(=S)[nH]c2c1 (configuration not stated)	n	u	11µM	u	u
O=C(CSc1nc2c([nH]c3ccccc32)c(=O)n1-c1ccc(F)cc1)NC1CCCCC1	x	n	x	x	n
COc1ccccc1C(=O)NCC(c1cccs1)N1CCc2ccccc21 (configuration not stated)	n	10µM	x	x	n
COc1nc(N/N=C/c2cc3c(cc2Br)OCO3)nc(N2CCOCC2)n1	n	n	n	n	n
O=C1NC(=S)N/C1=C/c1cccnc1	n	u	12.6µM	n	n
Cc1[nH]n(-c2ccccc2)c(=O)c1/C=N/N1C(=O)c2ccc3c4c(ccc(c24)C1=O)CC3	n	u	10µM	u	u
Cc1cccc(NC(=O)c2cn(-c3ccccc3)nc2-c2ccccc2)c1C	x	4.5µM	x	x	n
NNc1ccc(Cl)nn1	n	10µM	10µM	u	u
CC(Cc1ccccc1)C(=O)NCC1CC1 (configuration not stated)	x	x	n	n	x
COc1ccc(NC(=S)N(CCCN2CCC(C)CC2)Cc2cccs2)cc1Cl	n	u	11µM	n[10 µM]	u
O=C(Oc1ccc(Cl)c2cccnc12)c1ccco1	n	u	0.89µM	1.6µM	u
CC1(C)Cc2c(C#N)c(SCCOc3ccccc3)nc(N3CCOCC3)c2CO1	n	12.6µM	n	n	n
Cc1ccc(C(=O)NC(=S)NNC(=O)c2ccc([N+](=O)[O-])cc2)cc1	n	n	u	11µM	n
Cc1c(NC(=O)c2cc(=O)c3cc(Cl)ccc3o2)c(=O)n(-c2ccccc2)n1C	x	n	x	x	n
O=C(Cc1csc(Nc2nc(=S)[nH]c3ccccc23)n1)NCc1ccccc1Cl	n	n	n	n	n
CCCCC(=O)O[C@]1(C(=O)CO)[C@H](C)C[C@H]2[C@@H]3CCC4=CC(=O)C=C[C@]4(C)[C@@]3(F)[C@@H](O)C[C@@]21C	n	x	7.9µM	u	x
COc1ccc(-n2c(-c3cc(-c4ccccc4)sc3N)n[nH]c2=S)cc1	n	n	2.5µM	u	n
CCOC(=O)c1sc(=S)n(-c2ccc(OC)cc2)c1C	n	u	n	n	n
Cn1cccc1C(=O)N1CCC2(CC1)CCN(c1ccccn1)CC2	x	x	n	n	x
CCN(c1ccccc1)c1nnc(NC(=O)Nc2ccc(Br)cc2)s1	x	n	x	x	n
Cc1onc(-c2ccccc2)c1-c1n[nH]c(=S)n1-c1ccccc1	n	n	x	x	n
O=C(CSc1nc(Nc2ccccc2)nc(N2CCOCC2)n1)Nc1cccc([N+](=O)[O-])c1	n	11µM	u	n	n
Cn1c(=O)oc2cc(S(=O)(=O)N3CCCC(C(=O)NCc4ccc(F)cc4)C3)ccc21 (configuration not stated)	n	n	x	x	n
Cc1ccc(NC(=O)CCn2nc(-c3ccccc3)c3ccccc3c2=O)c(C)c1	x	n	x	x	n
SMILES	GLP1R ag	GLP-1R inv ag	RORgamma inh	VP16 counter	HEK293 tox
O=C(Nc1ccccc1)c1ccccc1NS(=O)(=O)c1ccc(Cl)s1	n	u	u	u	u
c1ccc(-c2ccc(-c3cn4c(n3)CCC4)cc2)cc1	n	u	u	11.2µM	n
Cc1ccc(C)c(NC(=S)NNC(=O)c2ccco2)c1	n	n	2.2µM	n	n
CCOC(=O)c1c(NC(=O)/C=C/C(=O)O)sc(C)c1-c1ccc(C)c(C)c1	n	u	10µM	n	u
CCOC(=O)c1ccc(NC(=O)CC2OCCN(CC)C2=O)cc1 (configuration not stated)	n	n	20µM	u	n
COc1ccc(OC)c(-c2ccccc2/C=N/NS(=O)(=O)c2ccc(C)cc2)c1	x	x	n[10 µM]	n[10 µM]	x
COc1ccc(C(=O)NC(=S)Nc2ccc3oc(=O)ccc3c2)cc1	n	n	n	n	n
CS(=O)(=O)c1cnc2c(S(=O)(=O)c3ccccc3)cnn2c1N	n	n	n	n	n
CO[C@@H]1COC(=O)[C@H](C)NC(=O)[C@@H](C)COC(=O)CCC[C@H]1C	x	x	n[10 µM]	n[10 µM]	x
CCN(Cc1ccccc1)S(=O)(=O)c1ccc(C(=O)N(CCCN(C)C)c2nc3cc(OC)ccc3s2)cc1	n	u	x	x	u
Clc1cccc(/C=N/Nc2ncnc3ccccc23)c1	n	u	1.26µM	4.47µM	n
COC(=O)c1sccc1NC(=O)c1cccc(F)c1	n	n	x	x	n
CCN(CC)S(=O)(=O)c1ccc(C(=O)NCc2ccc3[nH]c4c(c3c2)CCCC4)cc1	n	n	n	n	n
O=C(Cn1c(SCc2ccccc2F)nc2ccncc21)Nc1ccccc1C(F)(F)F	x	n	x	x	n
Cc1ccccc1NC(=O)CCCSc1nc2ccccc2s1	n	u	13µM	2.5µM	n
COc1cc(C(=O)NNC(=S)NC(=O)c2ccc(F)cc2)cc(OC)c1OC	n	n	u	u	n
CNC1=CN(O)C(c2ccccc2)=c2cc(Cl)ccc2=N1	n	x	n	n	x
COc1ccc(OC)c(NC(=O)Nc2c(C)n(C)n(-c3ccccc3)c2=O)c1	x	n	x	x	n
CC(C)Cc1nn2c(=O)cc(COC(=O)c3cccc(NC(=O)CCc4ccccc4)c3)nc2s1	x	n	x	x	n
CCOc1ccc(N=Nc2ccc(N)cc2N)cc1	n	x	8.9µM	10µM	x
Cc1ccc(C(=O)N/N=C/c2nc3ccccc3n2C)cc1	n	n	11µM	n	n
Cc1ccc(CCNC(=O)c2c3c(nc4ccccc24)C(=O)N(C2CCCCC2)C3)cc1	x	n	x	x	n
CCOc1ccc(C(=O)Nc2cccc(NC(=O)c3ccc(C(C)(C)C)cc3)c2)cc1Br	x	n	x	x	n
O=C(CCN1C(=O)/C(=C\c2cccs2)SC1=S)NC1=NCCS1	n	n	u	u	n[1.53 µM]
N#Cc1cc2ccccc2nc1SCc1ccccn1	n	n	6.3µM	u	n
SMILES	GLP1R ag	GLP-1R inv ag	RORgamma inh	VP16 counter	HEK293 tox
COc1cccc(NC(=O)Cn2c(=O)n(CCCCC(=O)NCc3ccccc3Cl)c(=O)c3ccccc32)c1	n	n	x	x	n
CC[N+]1(C)CCC(O)(/C=C/c2ccccc2)C(C(=O)/C=C/c2ccccc2)C1 (configuration not stated)	n	10µM	x	x	u
CC1(C(=O)NCc2ccccc2)Cc2c(-c3ccc(C(N)=O)cc3)ccnc2O1 (configuration not stated)	n	6.3µM	x	x	u
O=C(NCC(c1cccs1)N1CCc2ccccc21)c1ccccc1 (configuration not stated)	n	7.1µM	x	x	u
O=C1c2ccccc2C(=O)N1c1ncc(Cc2ccc(Cl)cc2)s1	n	n	n	n	n
Cc1ccccc1C(=O)N/N=C/c1ccccn1	n	u	10µM	u	n
